This is a sample that favours compounds with a hit; in the whole collection about 7.5% have one here.
Rab9 promoter act = Rab9 promoter activation. Potency, µM (series often up to 9.22 µM), for inactives: top-dose activation, negative = inhibition, hits mostly activators. 320,000 compounds, 2.8% hits. Huh7 Rab9 promoter-luciferase reporter, luminescence, 24 h; also: % of control where 0% means no effect; nearly all actives have a fitted effect of over 60% in size
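Huh7 reporter line, Rab9 promoter upstream of luciferase. Compound exposure 24 h at 37 °C in reduced-serum medium with 10% FBS. Read-out: luminescence.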
ELG1 genotox = inducers of genotoxicity in HEK293T ELG1-luciferase cells; AID 504466; HEK293T ELG1-luciferase reporter, luminescence, 16 h; 330,000 compounds, 1.3% hits; Potency, µM (highest dose often 46 µM), inactives show at the highest dose activity change, positive = activation, actives largely listed as activators; also: % of control where 0% means no effect; nearly all actives have a fitted effect of over 60% in size
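After overnight (16 hr) compound treatment at 37 °C, ELG1-luciferase HEK293T cells were lysed with ONE-Glo; luminescence quantified 30 min later at room temperature.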
NPC1 prom act = activates the NPC1 promoter | Huh7 NPC1 promoter luciferase reporter, 24 h | Potency, µM (series often up to 9.22 µM), for inactives: top-dose activation, hits mostly activators | 320,000 compounds, 2.4% hits | AID 485313; also: % of control where 0% means no effect; nearly all actives have a fitted effect of over 60% in size
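Luciferase expression driven by the NPC1 promoter was measured in stably transfected Huh7 cells after a 24 h compound incubation, using a luciferase reagent and a luminescence read.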
SMN2 splice enh = increases expression of the SMN2 splice variant; HEK293 SMN2-luciferase splicing reporter, luminescence, 30-36 h; Potency, µM (series often up to 46.1 µM), inactives show top-dose activity change, positive = activation, usual class: activators; 210,000 compounds, 2.8% hits; also: % of control where 0% means no effect; nearly all actives have a fitted effect of over 55% in size
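HEK293 cells carry an SMN2 […]–luciferase reporter in which exon 7 inclusion puts luciferase in frame. Cells were plated 10-12 h before compound addition, then incubated 30-36 h at 37C. ONE-Glo luminescence was read; sodium butyrate at 4.5 mM final served as control.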
FLuc counter = firefly luciferase modulation, counter-screen for miR-21 project | purified FLuc, Km substrates, luminescence inhibition | P08659 | 360,000 compounds, 6.9% hits | Potency, µM (series often up to 57.5 µM), inactives show at the top dose activity change, negative = inhibition, hits mostly inhibitors;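 also: plate controls were vehicle for no effect and reference inhibitor for full effect; nearly all actives have a fitted effect of over 55% in size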
Target sequence (P08659 whole entry, looked up): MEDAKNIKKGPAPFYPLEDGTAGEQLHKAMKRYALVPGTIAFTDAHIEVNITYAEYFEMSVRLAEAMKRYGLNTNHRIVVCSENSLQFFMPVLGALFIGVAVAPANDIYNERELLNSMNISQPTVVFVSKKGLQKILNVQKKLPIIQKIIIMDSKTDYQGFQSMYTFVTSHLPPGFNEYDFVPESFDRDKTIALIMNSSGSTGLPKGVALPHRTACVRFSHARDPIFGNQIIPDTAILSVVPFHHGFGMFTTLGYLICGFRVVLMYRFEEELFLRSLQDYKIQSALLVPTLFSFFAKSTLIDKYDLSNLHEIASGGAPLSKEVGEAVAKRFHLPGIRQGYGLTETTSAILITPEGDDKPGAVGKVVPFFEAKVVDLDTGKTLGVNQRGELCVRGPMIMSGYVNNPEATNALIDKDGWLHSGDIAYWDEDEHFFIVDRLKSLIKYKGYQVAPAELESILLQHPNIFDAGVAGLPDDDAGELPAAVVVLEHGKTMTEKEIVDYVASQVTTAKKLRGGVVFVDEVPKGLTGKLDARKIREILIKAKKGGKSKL
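Purified P. pyralis luciferase (10nM final) with 10uM D-luciferin and 10uM ATP (Km levels) in 50mM Tris acetate pH 7.5, 10mM Mg acetate, 0.01% Tween-20, 0.05% BSA; qHTS 6-point titration, ~60 µM downward; luminescence read.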
Starred values were filed as active, the others as inactive; u = inconclusive; x = not tested or not shown; ! = not active in a repeat; [ ] = dose if it differs, or a comment. Calls follow the shape of the dose curve; as a rule, active = well fitted curve in the direction sought with a large enough effect; inconclusive = small, poorly fitted or top-dose-only effect, or another doubt; inactive = no such curve, though single readings can be large; an effect the other way counts as inactive or inconclusive. Potency is read from the fitted curve at half-maximal effect.

SMILES	Rab9 promoter act	ELG1 genotox	NPC1 prom act	SMN2 splice enh	FLuc counter
CC12CC3CC(C)(C1)CC(C(=O)N1CCN(C(=O)C4CCCO4)CC1)(C3)C2 (centres undefined)	-0.9%	0.6%	-0.7%	x	-0.4%
Cc1ccc(C(=O)/C=C/c2ccccc2[N+](=O)[O-])cc1	u	u	20.0%	20.7%	8.49µM*
O=C(c1cccs1)c1no[n+]([O-])c1C(=O)c1cccs1	-39.7%	u	-41.8%	x	-22.4%
NC(Cc1ccccc1)C(O)(c1ccccc1)c1ccccc1 (centres undefined)	-16.2%	-6.8%	-1.8%	x	-1.3%
CCC(=O)Nc1cccc(-c2nnc(SCC(=O)c3ccccc3)n2C)c1	1.78µM*	u	u	2.7%	6.01µM*
C=CC[C@@H]1[C@H](O)CC[C@@]2(C)[C@H]1CC[C@@H]1[C@@H]2CC[C@]2(C)C([C@H](C)CCCC(C)C)CC[C@@H]12 (some centres undefined)	x	x	x	-12.2%	x
O=C(NC(=O)c1ccccc1F)OCc1ccc(Cl)cc1Cl	13.2%	1.9%	7.9%	x	12µM*
O=C(O)c1cc(S(=O)(=O)O)cc(Nc2c3ccccc3nc3ccccc23)c1O	-5.4%	-3.8%	3.6%	x	8.49µM*
Cc1ccc(-c2nc3ccccn3c2C=O)cc1	3.55µM*	u	u	x	21.3µM*
O=C(N/N=C/c1ccccc1Cl)c1cccc(F)c1	2µM*	u	2.51µM*	22.4µM*	4.78µM*
Clc1cccc(CNc2ncnc3c2nc2n3CCCC2)c1	x	x	x	x	-1.9%
Cn1c(Oc2ccccc2)nc2c1c(=O)n(Cc1ccc(Cl)cc1Cl)c(=O)n2C	x	x	x	-8.5%	5.8%
O=C(Nc1cccc(F)c1)c1ccc2c(c1)N(Cc1ccccc1)C(=O)c1ccccc1S2(=O)=O	x	x	x	-6.5%	-1.1%
CCOC(=O)Cc1csc(NC(=O)/C=C/c2ccco2)n1	28.1%	-4.1%	16.2%	x	10.7µM*
CCCCn1c(N)c(N(CCC(C)C)C(=O)c2ccc(N3CCCC3=O)cc2)c(=O)[nH]c1=O	-0.5%	-0.1%	-3.0%	x	3.3%
N#CCc1nc(CSc2nc3ccccc3o2)cs1	u	u	u	4.1%	23.9µM*
CC(C)CC(=O)Nc1ccc(N2CCOCC2)cc1	1.8%	5.4%	11.3%	7.2%	-3.1%[2.3 µM]
O=C(CCC(=O)N1CCN(c2ccc(F)cc2)CC1)N1CCN(c2ccc(F)cc2)CC1	-1.8%	-8.2%	-4.2%	x	3.8%
CCO[C@@H]1OC(C(=O)Nc2ccccc2)=C[C@H](C2CC2)[C@H]1CCCO	-4.2%	6.5%	1.9%	x	-0.5%
CCCC[C@@H]1C[C@H]1C(NC(=O)c1cccs1)c1ccccc1C(F)(F)F (some centres undefined)	x	x	x	-49.1%	x
COc1ccccc1C(=O)Nc1ccc(S(=O)(=O)NC2=NCCCCC2)cc1	u	0.3%	-4.6%	-18.7%	5.2%
C/C(=N/NC(=O)c1ccco1)c1ccc(NC(=O)c2ccc(F)cc2)cc1	u	13.1%	28.5%	15.8µM*	u
COc1cccc(/C=C/C(=O)Nc2ccccc2N2CCOCC2)c1	9.0%	x	0.4%	x	16.9µM*
c1ccc(CNc2ncnc3c2cnn3-c2ccccc2)cc1	5.6%	u	-12.2%	x	u
COc1cc(CC(=O)Nc2ccc3nc(C)sc3c2)cc(OC)c1OC	-11.7%	-2.0%	-3.1%	-16.3%	0.2%
SMILES	Rab9 promoter act	ELG1 genotox	NPC1 prom act	SMN2 splice enh	FLuc counter
Cc1ccc(NC(=O)C2C(=O)N(C)c3ccccc32)cc1 (centres undefined)	25.5%	8.7%	17.8%	u	4.78µM*
CCCc1nn2c(=O)cc(COC(=O)c3ccccc3NC(=O)c3ccc(OCC)cc3)nc2s1	x	x	x	x	-12.4%
COCC(C)n1c(COc2ccccc2F)nnc1SCC(=O)c1c(N)n(C)c(=O)n(C)c1=O (centres undefined)	15.3%	-1.2%	-6.4%	-9.3%	-3.2%
COc1cccc(NC(=O)Nc2ccc(Br)cn2)c1	3.16µM*	u	u	x	u
COc1ccc(CC(=O)N2CCc3cc(OC)c(OC)cc3C2COc2ccc3c(C)cc(=O)oc3c2)cc1OC (centres undefined)	x	x	x	3.5%	1.9%
O=C(Nc1ccc2c(c1)OCCO2)c1ccc(Cl)c(S(=O)(=O)N2CCOCC2)c1	8.2%	-2.5%	4.6%	-37.7%	u
COc1ccccc1/C=C/C(=O)Nc1ccc2c(c1)CCC2	1.78µM*	u	3.16µM*	12.6µM*	4.26µM*
O=C(OCc1cc(Cl)ccc1OC(F)F)c1ccc([N+](=O)[O-])o1	0.0%	-7.2%	0.8%	x	2.0%
CC(=O)Nc1cccc(OCC(=O)NC(C)c2ccc3ccccc3c2)c1 (centres undefined)	0.1%	-0.8%	-4.3%	x	1.4%
O=[N+]([O-])c1ccc2nc(-c3ccccc3)n(OCc3ccc(Cl)cc3)c2c1	5.2%	0.0%	1.7%	-22.3%	u
CN(C)CCCNc1oc(-c2ccc(Cl)cc2)nc1C#N	-3.8%	1.4%	3.0%	8.6%	-10.8%
COc1cc(NC(=O)c2cc3c(=O)n(Cc4ccco4)ccc3nc2C)cc(OC)c1OC	x	x	x	x	-0.1%
O=c1[nH][nH]c(=O)c2c(NS(=O)(=O)c3ccccc3)cccc12	29.4%	u	26.3%	24.8%	19µM*
CCOC(=O)c1nc2ccccc2s1	14.6%	u	9.3%	-17.0%	13.5µM*
Cc1ccc(NC(=O)n2ncc3c(C)cccc32)c(C)c1	0.316µM*	u	0.398µM*	x	2.39µM*!
Cc1ccc2nc(NC(=O)CSCC(=O)OCC(=O)c3ccccc3)sc2c1	-32.0%	3.8%	-20.6%	-25.6%	16.9µM*
COc1ccc(C2CC(c3ccccc3)=NN2C(=O)COC(=O)c2nc3nccc(C)n3n2)cc1 (centres undefined)	0.4%	6.8%	0.7%	3.1%	5.5%
Cc1ccc(C(=O)CSc2cc(C)nc(SCC(=O)c3ccccc3)n2)cc1	-1.3%	-21.6%	-2.5%	x	3.2%
COc1ccc(C2CC2/C(=N/OC(=O)c2cccs2)c2ccccc2)cc1 (centres undefined)	u	u	u	u	12µM*
O=C(Nc1nc(-c2cccs2)cs1)c1cc2ccccc2oc1=O	u	5.0%	22.6%	11.3%	2.69µM*
O=C(Nc1ccc(Cn2cccn2)cc1)c1ccc(COc2ccccc2Br)cc1	-5.3%	-5.7%	9.1%	-42.9%	16.9µM*
COc1cc(Cl)ccc1OCc1cc(C(=O)NC(C)Cc2cnccn2)no1 (centres undefined)	1.12µM*	u	2.51µM*	x	6.75µM*
O=C(c1ccc(-c2cccc(C(F)(F)F)c2)o1)N1CCN(c2ccccc2)CC1	5.2%	1.0%	0.3%	x	2.8%
CCc1ccc(NC(=O)c2ccc3nc(N)sc3c2)cc1	u	u	u	u	12µM*
CCN(CC)C(=O)CSc1nc(N)c(C#N)c(-c2cccs2)c1C#N	-3.6%	5.7%	-4.4%	-16.2%	2.3%
N#Cc1ccccc1NC(=S)NC(=O)c1cccs1	7.7%	15.8%	-1.0%	x	8.49µM*
Oc1c(Cl)cc(Cl)cc1C=Nc1cc(C(F)(F)F)ccc1N1CCc2ccccc2C1	u	u	u	x	1.9µM*
